Screens (PubChem BioAssay)
TDP1 inh: TDP1 (human) enzyme inhibition | Q9NUW8 | recombinant TDP1, AlphaScreen DNA substrate cleavage | Potency, µM (top dose mostly 130 µM), for inactives: at the top dose activity change, negative = inhibition, most hits filed as inhibitors | 350,000 compounds, 0.28% hits; note: potency is the fitted concentration of half-maximal effect; % is set by controls: 0 for no effect and ±100 for the full control effect; nearly all actives have a fitted effect of over 40% in size
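Recombinant human Tdp1 (E. coli-expressed, 1 nM final) preincubated with compounds 15 min at room temperature, then 5'-biotin/3'-phosphotyrosine-FITC DNA substrate (15 nM final) added for 5 min. AlphaScreen beads (10 ug/ml final) added 10 min; cleavage lowers signal.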
JMJD2A Tudor: JMJD2A Tudor domain (human) inhibition; O75164; AlphaScreen JMJD2A-Tudor / H3K4me3 peptide binding; Potency, µM (series often up to 114 µM), without a hit: top-dose activity change, negative = inhibition, actives largely listed as inhibitors; 390,000 compounds, 4.4% hits; AID 504339; note: potency is the fitted concentration of half-maximal effect; % is set by controls: 0 for no effect and ±100 for the full control effect; nearly all actives have a fitted effect of over 50% in size
BAZ2B inh: inhibitors of human BAZ2B bromodomain; Q9UIF8; AlphaScreen BAZ2B-H3K14Ac peptide displacement; Potency, µM (doses to about 114 µM), inactives show at the highest dose activity change, negative = inhibition, actives largely listed as inhibitors; 360,000 compounds, 4.4% hits; AID 504333; note: potency is the fitted concentration of half-maximal effect; % is set by controls: 0 for no effect and ±100 for the full control effect; nearly all actives have a fitted effect of over 60% in size
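Complex of BAZ2B and biotin-H3K14Ac (50 nM apiece) forms over 30 min at RT, then faces library compounds up to 110 uM for another 30 min; AlphaScreen beads added, 20 min dark incubation, luminescence read.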
CtBP-E1A blk: inhibitors of CtBP/E1A interaction; AlphaScreen GST-E1A/His-CtBP binding, 1536-well; hits give low values; activity change, % (test concentration not listed); 340,000 compounds, 0.49% hits; AID 651724; in the data active = activity change below about -65%; inconclusive = mostly about -30% to -63%; note: % is set by controls: 0 for no effect and ±100 for the full control effect
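GST-E1A and His-tagged CtBP (125 nM each as 5X stock) were preincubated with pin-transferred compound for 2 h at 37 °C in the dark, then glutathione donor and nickel acceptor beads were added for 1 h before AlphaScreen reading.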
HP1b binding inh: inhibitors of HP1-beta chromodomain binding to methylated histone tails | P83916 | AlphaScreen HP1-beta / biotin-H3K9me3 peptide binding | Potency, µM (series often up to 114 µM), without a hit: at the top dose activity change, negative = inhibition, actives largely listed as inhibitors | 390,000 compounds, 0.56% hits | AID 540317; note: potency is the fitted concentration of half-maximal effect; nearly all actives have a fitted effect of over 70% in size
Target sequence (P83916 whole entry, looked up): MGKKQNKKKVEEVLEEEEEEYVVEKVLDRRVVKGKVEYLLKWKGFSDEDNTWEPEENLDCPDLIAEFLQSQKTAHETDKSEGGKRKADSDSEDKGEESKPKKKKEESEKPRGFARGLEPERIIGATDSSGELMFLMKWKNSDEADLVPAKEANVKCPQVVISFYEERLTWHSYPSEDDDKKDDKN
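AlphaScreen: HP1-beta (50 nM) preformed 30 min with biotin-H3(1-18)K9me3 peptide (50 nM) in PBS pH 7.4, 0.01% Tween-20. Compound added for 30 min at RT, then streptavidin donor/nickel chelate acceptor beads (10 ug/mL) for 30 min.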
Six1-Eya2 blk: inhibitors of human Six1/Eya2 interaction | AlphaScreen GST-Six1/His-Eya2 binding, biochemical; hits give low values | activity change, % (test concentration not listed) | 360,000 compounds, 0.56% hits | AID 651725; in the data active = activity change below about -65%; inconclusive = mostly about -30% to -63%; note: % is set by controls: 0 for no effect and ±100 for the full control effect
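GST-Six1 + His-Eya2 (5X stock: 250/500 nM); Tris pH 8.0, 300 mM NaCl, 0.05% BSA, 0.02% Tween 20; GSH donor/Ni acceptor beads; 1 h 37 °C dark; AlphaScreen readout.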
* hit, by the source's call; [ ] = remark or other dose. This is a sample that favours compounds with a hit; in the whole collection about 5.3% have one here. Unless noted, calls come from the whole dose curve; as a rule, active = well fitted inhibition curve with a large enough effect; inconclusive = small, poorly fitted or top-dose-only effect; inactive = no such curve, though single readings can be large or run the other way.

Results for CC(=O)Nc1ccc(S(=O)(=O)N2CCN(C(=O)C3COc4ccccc4O3)CC2)cc1 (stereo not drawn) ?
TDP1 inh: 4%; JMJD2A Tudor: -19%; BAZ2B inh: -26%; CtBP-E1A blk: -2; HP1b binding inh: 0%; Six1-Eya2 blk: -13

Results for COc1ccccc1CNC(=O)Cn1nc(C)n2cccc2c1=O ?
TDP1 inh: -3%; JMJD2A Tudor: -18%; BAZ2B inh: -15%; HP1b binding inh: 34%

What do the screens show for `Cc1sc(-c2ccccn2)nc1OC(=O)c1ccc(Cl)cc1`?
TDP1 inh: -2%; JMJD2A Tudor: 25µM*; BAZ2B inh: 1%; CtBP-E1A blk: -7; HP1b binding inh: -3%; Six1-Eya2 blk: -2

What do the screens show for `C/C(=N\Nc1ccc(C(F)(F)F)cn1)c1ccc(S(=O)(=O)NCc2ccco2)cc1`?
TDP1 inh: 5%; JMJD2A Tudor: -2%[57.1 µM]; BAZ2B inh: 3%; CtBP-E1A blk: 6; HP1b binding inh: 38%; Six1-Eya2 blk: 2

Results for CC(C)Oc1cccc(C(=O)Nc2ccc3oc(-c4ccccc4)nc3c2)c1 ?
TDP1 inh: 2%; JMJD2A Tudor: -20%; BAZ2B inh: 0%; HP1b binding inh: 26%

How did COc1ccc(C(O)(C(=O)NNc2ccc(C)cc2)c2cccs2)cc1 (stereo not drawn) do in these assays?
TDP1 inh: 6%; JMJD2A Tudor: -19%; BAZ2B inh: -6%; CtBP-E1A blk: -6; HP1b binding inh: 31%; Six1-Eya2 blk: -3

How did COc1ccc(C2=C(N3CCN(c4cc(Cl)ccc4C)CC3)c3ccccc3C2=O)cc1 do in these assays?
TDP1 inh: 5%; JMJD2A Tudor: 6.3µM*; BAZ2B inh: 2.8µM*; HP1b binding inh: inconclusive

What do the screens show for `Oc1ccc(-c2n[nH]c(=S)n2Cc2ccccc2)cc1`?
TDP1 inh: -1%; JMJD2A Tudor: 32µM*; BAZ2B inh: 1%; CtBP-E1A blk: 0; HP1b binding inh: -8%; Six1-Eya2 blk: -3

How did O=C(CCN1CCN(c2ccccc2)CC1)N/N=C/c1ccc(O)c(O)c1O do in these assays?
TDP1 inh: 0%; JMJD2A Tudor: 40µM*; BAZ2B inh: 8.9µM*; CtBP-E1A blk: inconclusive; HP1b binding inh: 28µM*; Six1-Eya2 blk: inconclusive

What do the screens show for `O=C(C=Cc1ccco1)c1cc(Cl)ccc1O`?
JMJD2A Tudor: 22µM*; CtBP-E1A blk: 4; HP1b binding inh: 50µM*; Six1-Eya2 blk: 3

What do the screens show for `Cc1cccc(C2N(c3nccs3)C(=O)C3CCCN32)c1` (stereo not drawn)?
TDP1 inh: -3%; JMJD2A Tudor: -26%[57.1 µM]; BAZ2B inh: inconclusive; CtBP-E1A blk: 12; HP1b binding inh: 36%; Six1-Eya2 blk: -5

What do the screens show for `COCCCNc1nc2ccccc2[nH]c1=O`?
TDP1 inh: -4%; JMJD2A Tudor: 2%; BAZ2B inh: -2%; CtBP-E1A blk: 11; HP1b binding inh: 60%; Six1-Eya2 blk: 0

What do the screens show for `O=C(O)/C=C\C(=O)Nc1ccc(N2CCN(c3cccc(Cl)c3)CC2)cc1`?
TDP1 inh: 6%; JMJD2A Tudor: -11%[11.4 µM]; BAZ2B inh: 35µM*; HP1b binding inh: inconclusive; Six1-Eya2 blk: -13

How did S=c1ncc2[nH]c(=S)[nH]c2[nH]1 do in these assays?
JMJD2A Tudor: 11µM*; CtBP-E1A blk: 0; HP1b binding inh: inconclusive; Six1-Eya2 blk: -21

How did COc1ccc(CCNc2nc(-c3ccccn3)cs2)cc1OC do in these assays?
JMJD2A Tudor: inconclusive; BAZ2B inh: 22µM*; HP1b binding inh: 8%[57 µM]; Six1-Eya2 blk: -79*

What do the screens show for `Cc1[nH]c2ccccc2c1/C=N/Nc1ccccc1[N+](=O)[O-]`?
TDP1 inh: 10%; JMJD2A Tudor: 22µM*; BAZ2B inh: 5.6µM*; CtBP-E1A blk: inconclusive; HP1b binding inh: 40µM*; Six1-Eya2 blk: -69*

What do the screens show for `CC(=O)C1=C(O)C(=O)N(CCCCCC(=O)O)C1c1ccc(N(C)C)cc1` (stereo not drawn)?
TDP1 inh: -2%; JMJD2A Tudor: 32µM*; BAZ2B inh: 79µM*; CtBP-E1A blk: -3; HP1b binding inh: 12%; Six1-Eya2 blk: 10

What do the screens show for `CN(C)c1ccc(CNC(=O)CCCN2C(=O)CCn3nc(-c4cccn4C)cc32)cc1`?
TDP1 inh: 9%; JMJD2A Tudor: inconclusive; BAZ2B inh: 40µM*; HP1b binding inh: -3%[57 µM]

What do the screens show for `C/C(=N\NC(=O)c1cc(-c2cccc([N+](=O)[O-])c2)n[nH]1)c1ccccc1O`?
TDP1 inh: 0%; JMJD2A Tudor: 14µM*; BAZ2B inh: 8.9µM*; CtBP-E1A blk: -5; HP1b binding inh: 27%; Six1-Eya2 blk: -2

Results for Nc1nnnn1/N=C/c1cc(Cl)ccc1O ?
JMJD2A Tudor: -3%; BAZ2B inh: 1%; HP1b binding inh: 59%; Six1-Eya2 blk: inconclusive

Results for O=C(Nc1ccc(N2CCCCC2)cc1)c1ccc2ccccc2n1 ?
TDP1 inh: 12%; JMJD2A Tudor: 20µM*; BAZ2B inh: inconclusive; CtBP-E1A blk: -27; HP1b binding inh: inconclusive; Six1-Eya2 blk: inconclusive

Results for O=C(NC1CC(=O)N(c2ccccc2)C1)c1ccc(S(=O)(=O)N2CCCC2)cc1 (stereo not drawn) ?
TDP1 inh: 8%; JMJD2A Tudor: -14%; BAZ2B inh: 2%; HP1b binding inh: 45%

What do the screens show for `O=C(O)/C=C\C(=O)Nc1ccc(N2CCN(c3ccc(Cl)c(Cl)c3)CC2)cc1`?
TDP1 inh: 6%; JMJD2A Tudor: 40µM*; BAZ2B inh: 32µM*; CtBP-E1A blk: -15; HP1b binding inh: inconclusive; Six1-Eya2 blk: -28

Results for C=CCOC(=O)c1[nH]c2c(c1C)C(=O)CC(c1ccco1)C2 (stereo not drawn) ?
JMJD2A Tudor: 20µM*; BAZ2B inh: 50µM*; CtBP-E1A blk: -3; HP1b binding inh: 28µM*; Six1-Eya2 blk: -13

How did c1ccc(COc2ccc(OCCCN3CCCCC3)cc2)cc1 do in these assays?
TDP1 inh: -4%; JMJD2A Tudor: 40µM*; BAZ2B inh: inconclusive; CtBP-E1A blk: -9; HP1b binding inh: inconclusive; Six1-Eya2 blk: -8

Results for NC(=O)CSc1nnc(-c2ccc(O)cc2)n1Cc1ccco1 ?
TDP1 inh: 1%; JMJD2A Tudor: -5%; BAZ2B inh: -2%; CtBP-E1A blk: -90*; HP1b binding inh: 17%; Six1-Eya2 blk: -87*

What do the screens show for `Cc1ccc(S(=O)(=O)NCC(=O)N(CC(=O)NC(C)(C)C)Cc2ccc3c(c2)OCO3)cc1`?
TDP1 inh: 5%; JMJD2A Tudor: -15%; BAZ2B inh: 2%; CtBP-E1A blk: 4; HP1b binding inh: inconclusive; Six1-Eya2 blk: 6
